Reference: ChEMBL document CHEMBL3988442, “University of Dundee, Small-Polar-MMV Screening Library” (2021)
The campaign covered roughly 48,000 compounds. About 13,000 (27%) showed an effect of 50% or more. The list shows a part of the results.

System: Wolbachia pipientis
Test: Anti-Wolbachia Cell-Based Screen
Assay type: functional
Set-up: scale not given: in the data most compounds retested in dose-response had high values
Conditions: 5 µM

Q: For `COc1cccc(F)c1C(C)NC(=O)NCc1ccnc(C)n1` (stereo not drawn), which “Percent Effect” value is on record?
A: 15.11%

Q: `O=C(C1CC(F)(F)C1)N1C[C@@H]2CN(Cc3ccsc3)CCO[C@@H]2C1.O=C(O)C(F)(F)F` was tested. Which “Percent Effect” value did it give?
A: 8.794%

Q: With `Cc1cccc(CN2C(=O)CCC23CCN(C(=O)c2ccco2)CC3)n1.O=C(O)C(F)(F)F` as the molecule, how does the “Percent Effect” value read?
A: 108.9%

Q: How did the “Percent Effect” value turn out when `CC1CN(S(=O)(=O)c2ccc(F)cc2F)c2cccnc2O1` (stereo not drawn) was run?
A: -5.201%

Q: For `Cc1nc(CN2CCCC(Cn3cc(CCO)nn3)C2)c2ccccn12` (stereo not drawn), which “Percent Effect” value is on record?
A: -4.112%

Q: For `c1ccc2oc(N3CCn4c(nnc4C4CC4)C3)nc2c1`, which “Percent Effect” value is on record?
A: -3.429%

Q: `CC(C)CN1C(=O)COC[C@@H]1[C@H](O)c1ccc(NC(=O)C2CC2)cc1` was tested. Which “Percent Effect” value did it give?
A: -2.654%

Q: With `CN1CCC(c2cccc(NCc3nccn3C)n2)CC1` as the molecule, how does the “Percent Effect” value read?
A: 108.8%

Q: `CC(=O)NCC(=O)N1CCC(c2cncc(Oc3cccnc3)n2)CC1` was tested. Which “Percent Effect” value did it give?
A: 94.92%

Q: Which “Percent Effect” value does the source give for `c1cnc2c(c1)nc1n2[C@@H](CNC2CCOCC2)COC1` here?
A: -0.09884%

Q: For `O=C(NS(=O)(=O)Cc1ccon1)c1ccsc1`, which “Percent Effect” value is on record?
A: -7.233%

Q: How did the “Percent Effect” value turn out when `O=C(NC(CO)CO)c1coc(COc2cccc(F)c2)n1` was run?
A: 9.537%

Q: Which “Percent Effect” value does the source give for `Cc1cn(CC(=O)NC2CCC3(CC2)OCCO3)c2ccccc12` here?
A: -12.26%

Q: For `CCOCC(=O)N1CCC(C(O)c2ccc(F)cc2)CC1` (stereo not drawn), which “Percent Effect” value is on record?
A: -2.843%

Q: Which “Percent Effect” value does the source give for `Cc1ccc(S(=O)(=O)NC(=O)c2cccc3c2OCCO3)c(C)c1` here?
A: -13.25%

Q: `Cn1cc(N2C(=O)CC[C@@H]3[C@H]2CCN3CCc2ccccc2)cn1.O=C(O)C(F)(F)F.O=C(O)C(F)(F)F` was tested. Which “Percent Effect” value did it give?
A: 83.57%

Q: How did the “Percent Effect” value turn out when `CCS(=O)(=O)N1CC(=O)N(Cc2ccccc2OC)CC(O)C1` (stereo not drawn) was run?
A: 89.74%

Q: How did the “Percent Effect” value turn out when `COCCN(C)C[C@@H]1CN(C(=O)c2ccc(O)c(Cl)c2)C[C@@H]1CO` was run?
A: 127.9%

Q: With `Clc1ccccc1-c1nc(CNC2CCc3ncnn3C2)cs1` (stereo not drawn) as the molecule, how does the “Percent Effect” value read?
A: -2.283%

Q: `CN(C)C(=O)[C@@H]1C[C@H]2OCC[C@H]2N(CCOc2ccc(Cl)cc2)C1.O=C(O)C(F)(F)F` was tested. Which “Percent Effect” value did it give?
A: 2.849%

Q: For `CN(C)C1CCCN(C(=O)NCCNC(=O)C2CCCC2)C1` (stereo not drawn), which “Percent Effect” value is on record?
A: 2.147%

Q: How did the “Percent Effect” value turn out when `Cc1csc(N2CCN(Cc3ccccn3)CC2C)n1` (stereo not drawn) was run?
A: 18.1%

Q: With `CN1CCN(C(=O)Cn2nc(C(F)(F)F)c(Br)c2C2CC2)CC1` as the molecule, how does the “Percent Effect” value read?
A: 120.3%

Q: Which “Percent Effect” value does the source give for `CNC(=O)[C@@H](c1ccccc1F)N1CCC[C@H]1C(=O)NC1CCOCC1.Cl` here?
A: 3.155%

Q: For `Cc1nc(O)cc(CCNC(=O)c2ccc(CN3CCCCC3)cc2)n1`, which “Percent Effect” value is on record?
A: 2.411%

Q: With `CC(=O)N1CCC2(CC1)CN(C(C)C)c1ccc(F)cc12` as the molecule, how does the “Percent Effect” value read?
A: 93.83%

Q: `Cc1ccc(NC(=O)CS(=O)(=O)NC2CCC(C)CC2)nc1` (stereo not drawn) was tested. Which “Percent Effect” value did it give?
A: 0.19%

Q: For `CCc1nc(NS(=O)(=O)c2cc(C)c(F)cc2Cl)no1`, which “Percent Effect” value is on record?
A: -1.735%

Q: With `COc1ccc(C(CNC(=O)c2cnc(C)cn2)N2CCOCC2)cc1` (stereo not drawn) as the molecule, how does the “Percent Effect” value read?
A: 15.25%

Q: With `Cc1ccnc2c1NC(=O)CN2C(=O)CCC(F)(F)F` as the molecule, how does the “Percent Effect” value read?
A: -8.698%

Q: `CCCn1nccc1C(=O)N1CCCC(C(=O)CCc2ccccc2)C1` (stereo not drawn) was tested. Which “Percent Effect” value did it give?
A: 3.228%

Q: `Cc1ncc2c(n1)CCN(C(=O)Cc1c(C)noc1C)C2` was tested. Which “Percent Effect” value did it give?
A: -7.344%

Q: Which “Percent Effect” value does the source give for `CNc1ncc(CN(C)Cc2cc(O)c3cccc(Cl)c3n2)cn1` here?
A: -16.65%

Q: For `CC(C)c1noc(CN2CCCC2c2noc(C(C)C)n2)n1` (stereo not drawn), which “Percent Effect” value is on record?
A: 108.9%

Q: With `CCCOCC1CCN(C(=O)Cn2cccc(C(F)(F)F)c2=O)C1` (stereo not drawn) as the molecule, how does the “Percent Effect” value read?
A: -13.09%

Q: Which “Percent Effect” value does the source give for `CCc1nc2n(n1)CC(NCc1nc(C)c(C)o1)CC2` (stereo not drawn) here?
A: -17.82%

Q: How did the “Percent Effect” value turn out when `CCC1CCCN(CC(=O)Nc2oc(C)c3c(C)n[nH]c(=O)c23)C1` (stereo not drawn) was run?
A: 7.246%

Q: How did the “Percent Effect” value turn out when `CC(C)(C)OC(=O)N1CCCc2ccc(NCc3cc[nH]c3)cc21` was run?
A: -2.534%

Q: `Cc1oc(-c2ccccc2)nc1C(=O)NC1=NCCS1` was tested. Which “Percent Effect” value did it give?
A: -10.94%

Q: For `CC(C)c1nc(CN(C)C(=O)CCS(=O)(=O)c2ccccc2)no1`, which “Percent Effect” value is on record?
A: -0.5439%

Q: `Cc1[nH]c2c(C)ccc(C)c2c1CC(=O)NCc1csc(N(C)C)n1` was tested. Which “Percent Effect” value did it give?
A: -37.05%

Q: For `COc1nc(N2CCN(C(C)=O)CC2)ncc1Br`, which “Percent Effect” value is on record?
A: -6.459%

Q: For `Cc1ccc(CN2CC3(CCN(C(=O)Cc4ccc(Cl)cc4)C3)C2)o1`, which “Percent Effect” value is on record?
A: 100.7%

Q: `Cn1cc(CN(C(=O)C2COc3ccccc3C2)C2CC2)cn1` (stereo not drawn) was tested. Which “Percent Effect” value did it give?
A: -27.95%

Q: Which “Percent Effect” value does the source give for `Cn1cc(C(C)(O)CNC(=O)c2ccc(Br)s2)cn1` (stereo not drawn) here?
A: 0.7525%

Q: How did the “Percent Effect” value turn out when `CCCN(CC(=O)N(C)C)C(=O)c1ccc(-c2nc(C)cs2)cc1` was run?
A: 106.6%

Q: For `COc1ncnc(N(C)C)c1NC(=O)Cc1c[nH]c2ccc(F)cc12`, which “Percent Effect” value is on record?
A: -15.56%

Q: `O=C(Cn1cc(Cl)cn1)N1CCNC1=O` was tested. Which “Percent Effect” value did it give?
A: 95.03%
